Hits are enriched below; roughly 9.2% of the tested compounds scored in any of these assays.
SMN2 splice up: qHTS Assay for Enhancers of SMN2 Splice Variant Expression | HEK293 SMN2-luciferase splicing reporter, luminescence, 30-36 h | Potency, µM (highest dose often 46.1 µM), for inactives: at the highest dose activity change, positive = activation, hits mostly activators | 2.8% of 210,000 active; note: % of control where 0% means no effect; nearly all actives have a fitted effect of over 55% in size
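HEK293 cells carry an SMN2 […]–luciferase reporter in which exon 7 inclusion puts luciferase in frame. Cells were plated 10-12 h before compound addition, then incubated 30-36 h at 37C. ONE-Glo luminescence was read; sodium butyrate at 4.5 mM final served as control.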
NPC1 promoter act: qHTS Assay for NPC1 Promoter Activators; 2.4% of 320,000 active; Potency, µM (titrated, usually from 9.22 µM), inactives show top-dose activation, usual class: activators; Huh7 NPC1 promoter luciferase reporter, 24 h; note: % of control where 0% means no effect; nearly all actives have a fitted effect of over 60% in size
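Huh7 cells stably carrying NPC1 promoter–luciferase, plated in Opti-MEM with 10% FBS for 2 h, were exposed to compound in DMSO for 24 h at 37 °C; luciferase reagent was added for 10 min and luminescence read.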
ELG1 genotoxic: qHTS screen for small molecules that induce genotoxicity in human embryonic kidney (HEK293T) cells expressing luciferase-tagged ELG1 | HEK293T ELG1-luciferase reporter, luminescence, 16 h | Potency, µM (top dose mostly 46 µM), without a hit: at the highest dose activity change, positive = activation, actives largely listed as activators | 1.3% of 330,000 active | AID 504466, 2011; note: % of control where 0% means no effect; nearly all actives have a fitted effect of over 60% in size
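Screening used a luciferase reporter fused to human ELG1 in HEK293T cells. Luminescence was read on a CCD plate imager after 16 hr exposure and 30 min ONE-Glo incubation.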
ELG1 DNA repair: qHTS screen for small molecules that inhibit ELG1-dependent DNA repair in human embryonic kidney (HEK293T) cells expressing luciferase-tagged ELG1; HEK293T ELG1-luciferase reporter, luminescence, 16 h; DNA damage induced by 5-fluorouridine; Potency, µM (doses to about 46.1 µM), for inactives: top-dose activity change, negative = inhibition, most hits filed as inhibitors; 2.3% of 330,000 active; AID 504467, 2011; note: % is set by controls: 0 for no effect and ±100 for the full control effect; nearly all actives have a fitted effect of over 55% in size
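DMSO vehicle served as the neutral condition. Each well held 2,000 cells given 5-fluorouridine plus compound; after 16 hr at 37 °C/5% CO2, ONE-Glo was added and luciferase measured 30 min later.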
FLuc counter: qHTS profiling assay for firefly luciferase inhibitor/activator using purifed enzyme and Km concentrations of substrates (counterscreen for miR-21 project); 6.9% of 360,000 active; purified FLuc, Km substrates, luminescence inhibition; Luciferin 4-monooxygenase (Photinus pyralis), P08659; Potency, µM (highest dose often 57.5 µM), for the others: at the highest dose activity change, negative = inhibition, actives largely listed as inhibitors;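 note: plate controls were vehicle for no effect and reference inhibitor for full effect; nearly all actives have a fitted effect of over 55% in size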
Target sequence (P08659 whole entry, looked up): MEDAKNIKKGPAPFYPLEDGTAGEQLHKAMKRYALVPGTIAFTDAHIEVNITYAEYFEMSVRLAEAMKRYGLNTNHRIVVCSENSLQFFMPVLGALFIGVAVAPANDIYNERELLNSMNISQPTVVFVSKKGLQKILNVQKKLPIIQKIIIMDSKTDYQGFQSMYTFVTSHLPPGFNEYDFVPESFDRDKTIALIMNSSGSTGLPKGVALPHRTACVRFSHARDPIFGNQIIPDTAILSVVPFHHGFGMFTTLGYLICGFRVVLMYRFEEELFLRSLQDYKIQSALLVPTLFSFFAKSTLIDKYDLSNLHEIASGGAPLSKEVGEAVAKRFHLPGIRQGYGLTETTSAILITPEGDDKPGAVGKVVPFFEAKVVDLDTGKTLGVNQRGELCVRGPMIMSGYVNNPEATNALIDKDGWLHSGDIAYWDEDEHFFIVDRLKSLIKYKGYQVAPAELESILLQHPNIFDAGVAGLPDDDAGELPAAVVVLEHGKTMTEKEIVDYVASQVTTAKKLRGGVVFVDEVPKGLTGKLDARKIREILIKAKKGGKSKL
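Purified P. pyralis luciferase, 10 nM final, with Km-level 10 uM D-luciferin and 10 uM ATP in 50 mM Tris acetate pH 7.5, 10 mM Mg acetate, 0.01% Tween-20, 0.05% BSA; 6-point qHTS titration about 60 µM downward; luminescence read.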
Rab9 prom act: qHTS Assay for Rab9 Promoter Activators; Huh7 Rab9 promoter-luciferase reporter, luminescence, 24 h; Potency, µM (series often up to 9.22 µM), without a hit: at the highest dose activation, negative = inhibition, usual class: activators; 2.8% of 320,000 active; AID 485297, 2010; note: % of control where 0% means no effect; nearly all actives have a fitted effect of over 60% in size
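Huh7 cells stably carrying a Rab9 promoter-luciferase reporter, 1500 cells per well in OP-MEM I with 10% FBS, treated with compound 24 hours at 37C. Luciferase activity read by luminescence after 10 minutes with Amplite reagent.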
The depositor's hits bear a star; u = inconclusive; x = no result given. Calls come from the whole dose curve; as a rule, active = well fitted curve in the direction sought with a large enough effect; inconclusive = small, poorly fitted or top-dose-only effect, or another doubt; inactive = no such curve, though single readings can be large; an effect the other way counts as inactive or inconclusive. Potency is the fitted concentration of half-maximal effect.

SMILES	SMN2 splice up	NPC1 promoter act	ELG1 genotoxic	ELG1 DNA repair	FLuc counter	Rab9 prom act
O=C(O)c1ccc(CNCc2ccccc2Cl)s1	-2.2%	x	x	x	-16.8%	x
Cc1csc(=O)n1CC(=O)OCc1cccc2ccccc12	-0.9%	18.1%	u	u	15.1µM*	25.0%
CSc1ccc(/C=C/C(=O)c2ccc(NC(C)=O)cc2)cc1	5.3%	12.8%	0.0%	22.8%	3.01µM*	18.2%
Cc1ccc(C(=O)CSC2=C(C#N)C(c3ccco3)C3=C(CCCC3=O)N2)cc1 (centres undefined)	18.6%	-25.7%	-0.8%	6.51µM*	-17.7%	-4.5%
Cc1ccc(SCC(=O)Nc2ccc(N3CCN(C)CC3)c(F)c2)c(C)c1	-14.5%	11.8%	2.9%	6.0%	12µM*	4.2%
O=C(O)C(C(=O)/C=C/c1ccco1)=C1SCCS1	-58.4%	14.4%	6.8%	24.7%	u	-3.6%
COc1ccc2c(c1)C(c1ccc([N+](=O)[O-])cc1)=NNC(c1ccco1)=N2	-26.5%	-0.1%	-2.1%	u	13.5µM*	-1.9%
CCc1ccc(Nc2nnc(SCC(=O)NC(=O)CN3CCCC3=O)s2)cc1	x	-0.3%	7.5%	u	3.01µM*	3.0%
O=C(N/N=C/c1cn(-c2cccs2)nc1-c1ccccc1)c1ccccc1Br	u	7.1%	3.1%	u	6.75µM*	8.2%
Cc1ccc(NC2=C(Cl)C(=O)c3ccccc3C2=O)cc1	x	-33.8%	u	u	-23.5%	-32.6%
CCCCOc1ccc(C2/C(=C(/O)c3ccc4c(c3)CC(C)O4)C(=O)C(=O)N2CCCN2CCOCC2)cc1OC (centres undefined)	x	-5.9%	5.4%	-1.8%	-2.3%	4.5%
Cc1ccc(SCC(=O)Nc2ccc(-c3nnc(-c4ccco4)o3)cc2)cc1	u	2.51µM*	u	u	3.1%	3.55µM*
Oc1ccc(-c2cccc(-c3ccc(O)cc3)n2)cc1	u	-2.6%	10.5%	u	16.9µM*	26.9%
Oc1cc(Nc2ccncc2)cc2cccnc12	x	-1.6%	4.3%	7.0%	-0.4%	2.4%
CCn1c(C)nc2cc(C(=O)N=Nc3c(O)[nH]c4ccccc34)ccc21	55.6%	u	u	u	6.01µM*	u
O=C1NC(=Nc2ccc(Cl)cc2)/C(=C/c2ccco2)S1	u	-2.1%	10.0%	6.7%	-13.3%	-2.1%
CN(C(=O)Cn1nnc(-c2ccc(S(C)(=O)=O)cc2)n1)c1ccccc1	-9.8%	x	x	x	-5.5%	x
O=C(NC(=S)N1CCN(C/C=C/c2ccccc2)CC1)c1ccc(F)cc1	x	-0.9%	-10.9%	10.3µM*	-1.4%	-4.2%
CCOc1cccc2cc(-c3csc(NC(=O)CCC(=O)N4CCC(C)CC4)n3)c(=O)oc12	-21.3%	u	15.9%	17.1%	-1.6%	-0.1%
Cc1nc(-c2cccc(NC(=O)c3ccc(-n4nccc4C)cc3)c2)cs1	x	12.2%	-7.6%	u	4.78µM*	10.0%
COc1ccc2cc3cc(C(=O)N4CCCC(C)C4)oc3nc2c1 (centres undefined)	x	2.51µM*	u	u	5.36µM*	2µM*
Cc1ccc2c(c1)C(c1ccc(F)cc1)N(C(=O)c1ccccc1Br)CC(=O)N2 (centres undefined)	x	-8.7%	-6.2%	-16.0%	-1.0%	1.4%
CNC(=O)c1c(NC(=O)c2cc(=O)c3ccccc3o2)sc2c1CCC2	x	x	x	x	0.7%	x
O=C(OCC(=O)N1CCc2ccccc21)c1c2c(nc3ccccc13)CCCCC2	3.0%	2.6%	-10.7%	23.1µM*	4.26µM*	1.5%
CCOC(=O)c1cc2cc3ccccc3cc2[nH]1	3.16µM*	2.24µM*	u	u	u	2.51µM*
SMILES	SMN2 splice up	NPC1 promoter act	ELG1 genotoxic	ELG1 DNA repair	FLuc counter	Rab9 prom act
Cc1ccn2cc(CNC(=O)c3cccc(C(F)(F)F)c3)nc2c1	x	x	x	x	4.9%	x
COc1cc(/C=N/N=C(/N)c2nonc2N)cc(Br)c1OCc1cccc(C)c1	8.1%	-1.9%	-3.2%	-3.9%	-6.2%	-7.0%
Cn1c(CC(=O)Nc2ccccc2)nnc1SCC(=O)Nc1ccc(N2CCOCC2)cc1	x	20.5%	u	u	12µM*	15.5%
CCOC(=O)c1c(CSc2nc(C)cc(C)c2C#N)n(C)c2cc(Br)c(OC(C)=O)cc12	-59.2%	-21.5%	9.6%	u	-1.9%	-9.5%
CCc1nnc(NC(=O)c2ccc3c(c2)C(=O)N(C(C)(C)C)C3=O)s1	u	3.55µM*	u	u	2.69µM*	3.16µM*
CC(=O)Nc1ccc(C)cc1	-0.1%	0.3%	3.7%	-0.2%	-0.4%	0.9%
C/[N+]([O-])=C\c1cccc(OCCN2CCN(c3ncc(C(F)(F)F)cc3Cl)CC2)c1	x	-0.7%	0.5%	-22.8%	-1.1%	14.4%
Cc1cc(F)ccc1S(=O)(=O)Nc1ccccc1C(=O)NC1CCN(Cc2ccccc2)CC1	x	-4.6%	0.2%	3.7%	5.1%	-0.8%
O=C(CSc1ccccc1)Nc1ccc(N2CCOCC2)c(F)c1	x	3.55µM*	u	u	u	3.16µM*
O=C(NCc1ccc(F)cc1)c1ccc2c(Cl)c3c(nc2c1)CCCC3	-14.6%	x	x	x	-2.2%	x
Cc1cc(=O)n2[nH]c(=O)c(N=Nc3ccccc3)c2[nH]1	-4.4%	-1.1%	8.6%	-7.4%	u	-2.1%
Cc1ccc(C)c(N2CCN(C(=O)Cc3ccc(-n4c(=O)[nH]c5ccsc5c4=O)cc3)CC2)c1	x	-6.0%	-6.2%	u	-0.2%	-11.1%
CCn1c(SCC(=O)c2cc(C)n(C)c2C)nnc1-c1ccccc1	-2.6%	-0.6%	-0.1%	-4.3%	u	-0.7%

High-throughput results (PubChem BioAssay)
